Reference: PubChem BioAssay AID1259415 (National Center for Advancing Translational Sciences (NCATS), 2018)
The campaign covered roughly 410,000 compounds. About 18,000 (4.4%) were called active. Inconclusive results (about 7%) are left out. This excerpt belongs to a sample that is enriched for actives. Values without a mark were called inactive. No stated cut-off is given here; in the data, active means activity change below about -60%; inconclusive means no clear call, values can overlap the other calls; inactive means above about -39%.

Assay: qHTS Assay for inhibitors of the human cytomegalovirus (HCMV)
Conditions: HFF cells, HCMV-luciferase reporter, 72 h; at 57.5 µM; stronger effect = lower value
How it was run: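 Compounds were evaluated in HFFs infected with an HCMV luciferase reporter virus (MOI 1 PFU/cell). Luciferase in lysates collected 72 h post infection served as the replication measure.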
On the % scale 0 is the no-effect control and ±100 the full control effect.

| SMILES | activity change, negative = inhibition |
| --- | --- |
| O=C(NC(=S)N1CCN(Cc2ccccc2)CC1)c1ccccc1 | -3.08% |
| COc1cc(CC(=O)Nc2nc(-c3ccc(F)c(F)c3)cs2)cc(OC)c1OC | -77.3% (active) |
| COc1ccccc1Nc1c2c(nc3ccc(NC(=O)/C=C/c4cc(OC)c(OC)c(OC)c4)cc13)CCCC2 | -98.3% (active) |
| COc1cccc(OCCOc2cccc(/C=N/n3cnnc3)c2)c1 | 27% |
| CC(C)CCN(C(=O)c1csnn1)C(C(=O)NC1CCCC1)c1ccccc1 (stereo unspecified) | 19.1% |
| CCc1nnc(NC(=O)C2CCCN2S(=O)(=O)c2ccccc2)s1 (stereo unspecified) | -60.4% (active) |
| CCOC(=O)C1=C(C)NC(SC)=NC1c1ccccc1 (stereo unspecified) | -75.9% (active) |
| Cc1ccc(N2CCN(c3ccc([N+](=O)[O-])cn3)CC2)c(C)c1 | -6% |
| COc1ccc(N2CCN(c3ccc([N+](=O)[O-])nc3)CC2)cc1 | -29.8% |
| CCOC(=O)c1cc2c(=O)n3ccccc3nc2n(CCCOC)c1=NC(=O)C(C)Oc1ccccc1 (stereo unspecified) | -1.73% |
| Cc1nn(C(C)C(=O)N2CCOCC2)c(=O)c2nn(-c3ccccc3)c(C)c12 (stereo unspecified) | -17.5% |
| O=[N+]([O-])c1ccc2nc(-c3ccccn3)[nH]c2c1 | -79.3% (active) |
| COc1ccc(-c2nn3c(-c4ccc(OC)cc4)nnc3c3ccccc23)cc1 | 7.26% |
| O=C(NCc1ccncc1)c1cccc(NS(=O)(=O)c2ccc(F)c(F)c2)c1 | -101% (active) |
| CCC(=O)c1ccc(OCC(=O)N2CCN(CC(=O)Nc3ccc(C)cc3)CC2)cc1 | 6.75% |
| Cc1ccc(S(=O)(=O)NNC(=O)/C=C/c2cccc(F)c2)cc1 | -26.4% |
| Fc1ccccc1C(c1nnnn1Cc1ccc2c(c1)OCO2)N1CCN(Cc2ccccc2)CC1 (stereo unspecified) | -2.67% |
| COc1ccccc1N1CCN(S(=O)(=O)CCNC(=O)COc2ccc(F)cc2)CC1 | 65.8% |
| CCc1nn(CC(=O)Nc2cc(C)cc(C)c2)c(=O)c2cc3sccc3n12 | -8.76% |

| SMILES | activity change, negative = inhibition |
| --- | --- |
| Cc1ccccc1NC(=O)C1CCCN(C(=O)NCc2ccccc2)C1 (stereo unspecified) | -18.4% |
| CCc1ccccc1OCCSc1nc(-c2cccs2)nc2cc(=O)[nH]n12 | -12.5% |
| Cc1cc(C)n(-c2nnc(N3CCN(c4ccccc4)CC3)nn2)n1 | -11.6% |
| COc1ccc(CCn2c(O)c(C=NC3CC3)c(=O)[nH]c2=O)cc1OC | -4.78% |
| Cn1sc(=O)c2cc(S(=O)(=O)NC3CC3)ccc21 | -82.6% (active) |
| COC(=O)c1ccc(NC(=O)c2cc(S(=O)(=O)N3CCC(C)CC3)cn2C)cc1 | -7.89% |
| COc1cc(C=C(OC(C)=O)c2ccc3c(c2)OCO3)cc(OC)c1OC | 62.8% |
| CCc1nn(CC(=O)N2CCN(c3cccc(C(F)(F)F)c3)CC2)c(=O)c2cc3occc3n12 | -6.95% |
| COc1ccccc1NC(=O)CN1C(=O)c2ccccc2Sc2ccc(C(=O)N3CCCC3)cc21 | 14.4% |
| CCCCNc1ccc(-c2nc(-c3ccncc3)no2)cc1[N+](=O)[O-] | 14.6% |
| COC(=O)CC1=NN(c2nc(C)cc(C)n2)C(=O)C1 | -72.6% (active) |
| COC(=O)CN1C(=S)N(c2ccccc2)C(=O)C1CC(=O)Nc1ccc(Cl)cc1 (stereo unspecified) | -4.58% |
| O=c1c2cccnc2n(Cc2cccc(F)c2)c(=O)n1Cc1ccccc1Cl | -4.52% |
| Cc1nn(Cc2ccc(F)cc2)c(C)c1NC(=O)c1cc(CC(C)C)on1 | -39% |
| Cc1nc2c(-c3ccccc3)c(C)nn2c(C)c1CCC(=O)NCCc1ccccc1 | 11.4% |
| COc1ccccc1NC(=O)CSc1oc(-c2ccco2)nc1S(=O)(=O)c1ccc(Br)cc1 | 12.2% |
| CCOC(=O)N1CCN(Cc2nc3c(c(=O)n(C)c(=O)n3C)n2Cc2ccccc2)CC1 | -2.17% |
| Cc1nn(-c2ccccc2)c(-n2cccc2)c1C(=O)O | -33.7% |
| CCc1ccc(S(=O)(=O)n2ccnc2)cc1 | -4.04% |

| SMILES | activity change, negative = inhibition |
| --- | --- |
| Cc1nc2ccccc2c(-c2ccccc2)c1C(=O)c1ccccc1 | -104% (active) |
| Cc1scc(C(=O)NNC(=S)NCC(C)C)c1C | -1.28% |
| CCN(CCCNC(=O)Cn1ncc2c([nH]c3ccccc32)c1=O)c1cccc(C)c1 | 19.5% |
| COc1ccccc1C(=O)Nc1c(C(=O)N(C)Cc2ccccc2)sc2nc(C)c(Cl)c(C)c12 | -19.6% |
| CCCN(CC(=O)Nc1ccccc1C)C(=O)c1ccc(OCC(=O)N2CCOCC2)c(OCC)c1 | 0.271% |
| CN1CCC(N(C)C(=O)c2ccc(Cl)c(S(=O)(=O)Nc3ccc(Cl)cc3)c2)CC1 | -3.23% |
| COc1ccc(Cn2c(=O)oc3ccccc32)cc1 | 6.27% |
| CCn1c(CN2C(=O)CSc3ccccc32)n[nH]c1=S | -8.44% |
| Cc1cccc(-c2nc(SCC(=O)Nc3cc(C)on3)c3c(=O)n(C)c(=O)n(C)c3n2)c1 | -3.8% |
| CC1CCc2sc(C(=O)NCC(c3ccco3)N3CCCCC3)cc2C1 (stereo unspecified) | -61.7% (active) |
| CC(C)c1nnc(NC(=O)COC(=O)/C=C/c2ccc([N+](=O)[O-])cc2)s1 | 28.8% |
| C=CCOc1cccc(CNCc2cccnc2)c1 | 21.4% |
| COC(=O)c1c(NC(=O)c2cc(=O)c3c(C)cc(C)cc3o2)sc2c1CCCC2 | 17.7% |
| Cc1ccc(NC(=O)CN2C(=O)C(c3ccc(F)cc3)=NC23CCCCCC3)c(C)c1 | 0.733% |
| Cc1c(Cl)cccc1NC(=O)Cn1cc(C(=O)c2cccs2)c2ccccc21 | -95.6% (active) |
| Cc1c(C(=O)N(C)C)sc2c1c(=O)n(-c1ccc(F)cc1)c(=O)n2CC(=O)N(C)c1ccccc1 | 7.53% |
| O=c1[nH]c(-c2ccccc2)cn1C1CCN(Cc2ccc(-c3nc4ccc(F)cc4nc3-c3ccccc3)cc2)CC1 | 54.8% |
| CCc1nc2nc(C)cc(Nc3ccc(F)c(Cl)c3)n2n1 | -29.5% |
